Measured values published in PubChem BioAssay (NCATS).
Inconclusive results are not listed. A call without a number means that no potency is given here. The source made the active and inactive calls. Calls follow the shape of the dose curve; as a rule, active = well fitted cell-killing curve with a large enough effect; inconclusive = small, poorly fitted or top-dose-only effect, or effect the other way; inactive = no such curve, though single readings can be large or run the other way.

Test: Quantitative High-Throughput drug screen in 47 multiple myeloma cell lines against the NCATS MIPE library collection: PE2_PLB cell viability assay (AID 1919869); also: nearly all actives have a fitted effect of over 35% in size
Conditions: PE2_PLB myeloma cells viability, ATP luminescence, 48 h; series mostly up to 45.8 µM
From the text: PI: Beverly A. Mock Ph.D.
Laboratory of Cancer Biology and Genetics,
Center for Cancer Research, National Cancer Institute,
National Institute of Health, Bethesda, Maryland
Drug resistance and disease progression are common in multiple myeloma (MM) patients, underscoring the need for new therapeutic combinations. […] We hypothesized that effective combinations would reduce MYC expression and enhance p16 activity. […] These preclinical data identify potentially useful drug combinations for evaluation in drug-resistant MM and reveal potential mechanisms of combined drug sensitivity.
Described herein is the primary MIPE qHTS used to cherrypick compounds. Validated compounds were then further tested for potential synergistic activiy.
[1] Peat TJ, Gaikwad SM, Dubois W, Gyabaah-Kessie N, Zhang S, Gorjifard S, Phyo Z, Andres M, Hughitt VK, Simpson RM, Miller MA, Girvin AT, Taylor A, Williams D, D'Antonio N, Zhang Y, Rajagopalan A, Flietner E, Wilson K, Zhang X, Shinn P, Klumpp-Thomas C, McKnight C, Itkin Z, Chen L, Kazandijian D, Zhang J, Michalowski AM, Simmons JK, Keats J, Thomas CJ, Mock BA. Drug combinations identified by high-throughput screening promote cell cycle transition and upregulate Smad pathways in myeloma. Cancer Lett. 2023 Aug 1;568:216284. doi: 10.1016/j.canlet.2023.216284. Epub 2023 Jun 24. PMID: 37356470; PMCID: PMC10408729.
SEQUENCE No. (e.g., 1, 2, 3, etc.); […] (e.g., Cells, Incubation, Reagent, etc.); VALUE and DESCRIPTION.
1; Cells; 5 uL; white, solid bottom 1536-well Greiner assay plate.
2; Compounds; 23 nL; Kalypsis pin tool (Wako USA) equipped with a 1536-well pin head to transfer to the assay plates.
3; Incubation; 48 hours; 37C incubation.
4; Reagent;5uL; CellTiter Glo (Promega).
5; Detector; 425V; Luminescence; Viewlux PerkinElmer.
NOTES (numbers refer to Sequence numbers above)
1. The cell-based screening methods employed in this study were like those previously published. Briefly, the corresponding myeloma cell lines were screened in 1,536-well plates with 500 cells, 5-uL per well for inhibition of cell viability (assessed by measuring ATP levels with CellTiterGlo).
2. NCATS MIPE 4.0 library of approved and investigational drugs were added using the Kalypsis pin tool. Wells treated with DMSO only for 100% viability and media only for 0% viability were used as controls.
3. The assay plates were covered and incubated for 48 hours in a 37C, 5% CO2 incubator with controlled humidity.
4. After 48 hours, CellTilter-GloTM luminescent substrate mix (Promega) reagent was added to the assay plate and plates we incubated for 5 min at room temperature.
5. Signal was measured as median relative luminescence units on a ViewLux (PerkinElmer) multiplate reader.
[1] Heske CM, Davis MI, Baumgart JT, Wilson K, Gormally MV, Chen L, Zhang X, Ceribelli M, Duveau DY, Guha R, Ferrer M, Arnaldez FI, Ji J, Tran HL, Zhang Y, Mendoza A, Helman LJ, Thomas CJ. Matrix Screen Identifies Synergistic Combination of PARP Inhibitors and Nicotinamide Phosphoribosyltransferase (NAMPT) Inhibitors in Ewing Sarcoma. Clin Cancer Res. 2017 Dec 1;23(23):7301-7311. doi: 10.1158/1078-0432.CCR-17-1121. Epub 2017 Sep 12. PMID: 28899971; PMCID: PMC6636827.
Potency is read from the fitted curve at half-maximal effect.

Row | SMILES | Potency
1 | CN1C(=O)CCS(=O)(=O)C1c1ccc(Cl)cc1 (stereo not given) | inactive
2 | C[C@]12CC[C@H]3[C@@H](CC[C@@]45O[C@H]4C(O)=C(C#N)C[C@]35C)[C@H]1CC[C@H]2O | inactive
3 | C[C@](O)(CS(=O)(=O)c1ccc(F)cc1)C(=O)Nc1ccc(C#N)c(C(F)(F)F)c1 | 662 nM (active)
4 | CC(C)C[C@H](CN)CC(=O)O | inactive
5 | C[C@]12CC[C@@H]3c4ccc(OC(=O)N(CCCl)CCCl)cc4CC[C@H]3[C@@H]1CC[C@@H]2OP(=O)(O)O | inactive
6 | CCC1(c2ccc(N)cc2)CCC(=O)NC1=O (stereo not given) | inactive
7 | CC(NC(C)(C)C)C(=O)c1cccc(Cl)c1 (stereo not given) | inactive
8 | COc1cc(OC)c(OC)cc1C=O | inactive
9 | O=C(O)CCCc1ccc(N(CCCl)CCCl)cc1 | inactive
10 | CC(C)c1cccc(C(C)C)c1O | inactive
